D1 agonist – activates the human D1 dopamine receptor | 360,000 tested, 1% active | P21728 | HEK293 T-REx D1 cells, calcium flux, agonist mode | activation, % at 2 µM; also: 0% is about no effect
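Inducible HEK293 T-REx D1 cells, force-coupled to calcium signalling, were plated at 4000 cells/well with tetracycline and held overnight at 30 C. After no-wash calcium dye loading, compound-evoked calcium rise over 180 s flagged agonists.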
TRHR enhancer – allosteric enhancers of human TRH receptor. P34981. TRHR cells, fluo-8 calcium fluorescence, EC20 TRH enhancement. enhancement, % at 2 µM. 360,000 tested, 0.66% active. AID 493056; in the data active = enhancement above about 30%; also: 0% is about no effect
Target sequence (P34981 whole entry, looked up): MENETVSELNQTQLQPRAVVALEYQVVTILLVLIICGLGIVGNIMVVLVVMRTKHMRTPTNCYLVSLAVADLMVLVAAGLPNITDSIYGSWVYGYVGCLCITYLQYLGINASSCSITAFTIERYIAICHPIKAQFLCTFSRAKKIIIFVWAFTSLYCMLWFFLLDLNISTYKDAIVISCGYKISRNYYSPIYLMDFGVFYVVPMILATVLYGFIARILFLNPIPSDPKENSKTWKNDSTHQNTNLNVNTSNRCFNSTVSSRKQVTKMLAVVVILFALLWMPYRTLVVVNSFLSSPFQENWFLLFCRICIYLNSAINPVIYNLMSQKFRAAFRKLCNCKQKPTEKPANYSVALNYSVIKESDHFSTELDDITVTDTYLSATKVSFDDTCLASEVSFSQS
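TRHR-expressing cells loaded with fluo-8 calcium dye were read kinetically (ex 480/em 530) during compound addition, then stimulated with an EC20 of TRH (10 nM final). Enhancement of the Gq-mediated intracellular calcium response was scored.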
TRHR ag – activates the human TRH receptor; P34981; TRHR cells, calcium flux fluo-8, FDSS agonist mode; activation, % at 2 µM; 360,000 tested, 0.18% active; AID 493084; also: 0% is about no effect
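Agonist-mode FDSS calcium read (Ex 480/Em 530, 1 s cycles) in 1536-well TRHR cells with fluo-8 dye, after 10-cycle baseline and 23 nL compound addition; TRH at EC20 (10 nM final) added afterwards for the enhancer phase.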
D1 potentiator – enhances dopamine response at the human D1 receptor. P21728. HEK293 TREx D1 cells, calcium flux, dopamine EC20 potentiation. potentiation, % at 10 µM. 360,000 tested, 0.036% active; in the data active = potentiation above about 30%; also: 0% is about no effect
D1 antag – blocks dopamine activation of the human D1 receptor | AID 504652 | activity change, negative = inhibition, % at 10 µM | HEK293 TREx D1 cells, calcium flux, dopamine EC80; hits give low values | 360,000 tested, 3.2% active | P21728; in the data active = activity change below about -30%; also: % is scaled to controls: 0 for no effect and ±100 for the full control effect
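Inducible Hek293 Trex D1 cells (tetracycline, overnight, 30 C). Calcium dye 30–90 min RT. Antagonist mode: EC80 dopamine added after 180 s compound read.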
The depositor's hits bear a star; . = not tested or not shown; ! = not active in a repeat. Most compounds without a hit are left out; they make up all but 4.7% or so of the library. Rule as the data show it, unless noted: active = activation above about 30%; inactive = the rest.

SMILES	D1 agonist	TRHR enhancer	TRHR ag	D1 potentiator	D1 antag
CCCCCCOC(=O)c1ccc(NC(=O)c2cc(OC)c(OC)c(OC)c2Br)cc1	46*	23	-1	1	.
O=C(O)c1cc(Cl)c2ccccc2c1O	2	8	-1	-1	6
CC1CCN(C(=O)c2c(NC(=O)c3ccccc3F)sc3c2CCC(C(C)(C)C)C3)CC1 (stereo not given)	1	0	2	-3	16
C=C(C)n1c(=O)n(Cc2ccccc2C)c2ccccc21	93*	5	0	1	10
Clc1ccccc1OCCN1CCC(Cc2ccccc2)CC1	30	2	0	-13	-42*
COc1ccccc1C(=O)Nc1ccccc1OCc1cc(=O)n2ccccc2n1	1	-1	0	1	-19
CCc1nnc2c3ccccc3nc(Nc3ccc(F)c(Cl)c3)n12	3	-3	1	1	-4
O=C(Cn1cc(S(=O)(=O)c2ccc(F)cc2)c(=O)c2cc3c(cc21)OCO3)Nc1ccccc1	2	1	2	0	-34*
Cn1cc(S(=O)(=O)N2CCc3ccccc32)cc1C(=O)Nc1ccc(Cl)cc1	7	0	0	-2	-37*
CC(=O)N1c2ccc(S(=O)(=O)NCCC(=O)Nc3ccc(C)cc3Br)cc2CC1C (stereo not given)	9	-1	-1	-6	-17
CCN(CC)c1cc(C)nc2nc(-c3ccc(C)cc3)nn12	4	9	-2	0	-15
CCc1ccccc1NC(=O)CN(C)C(=O)c1cccc(S(=O)(=O)N2CCCCCC2)c1	2	-5	0	1	22
COC(=O)c1ccc(NC(=S)NCCc2ccccc2C)cc1	23	-4	1	-5	-36*
CN(C)S(=O)(=O)c1ccc(Cl)c(NC(=O)CN2C(=O)NC3(CCc4ccccc43)C2=O)c1 (stereo not given)	1	-4	0	7	-14
COc1ccc(C(=O)n2nc(C)cc2C)cc1Br	-2	-3	0	4	-3
Cc1ccc(-n2ncc3c(NC4CCCCCC4)ncnc32)cc1Cl	-2	-4	0	0	3
Cc1cc(C(=O)Cn2nnc3ccccc3c2=O)c(C)n1-c1ccccc1F	3	-1	-1	25	-53*
O=C(O)c1ccc(CNCc2ccc(Cl)cc2)s1	1	-2	1	-3	3
COc1cccc(N/C(N)=N/c2nc(C(F)(F)F)cc(=O)[nH]2)c1	2	31*	1	-4	3
Cc1cc(=O)oc2cc(OCc3ccc(C(=O)N4CCN(c5ccccc5)CC4)cc3)ccc12	1	-8	0	-4	-37*
COc1ccc(-c2nc3cc(NC(=O)COc4ccccc4C)ccc3o2)cc1	10	-3	1	4	-54*
CCOc1ccccc1C(=O)OCC(=O)NCC1CCCCC1	1	-8	-1	-1	2
CCOC(=O)c1c(-c2ccccc2)csc1NC(=O)/C(C#N)=C/c1ccc(O)c(OC)c1	89*	4	27	4	-11
CCN1CCN(S(=O)(=O)c2ccc(Cl)c(C(=O)Nc3ccc(OC(F)F)cc3)c2)CC1	8	-4	-1	-13	-33*
Cc1ccccc1OCC(=O)Nc1nnc(S(=O)(=O)N(C)c2ccccc2)s1	1	-3	0	-3	-13
SMILES	D1 agonist	TRHR enhancer	TRHR ag	D1 potentiator	D1 antag
COc1ccc(CN(C(=O)Cc2coc3ccc(C)cc23)C2CCS(=O)(=O)C2)cc1 (stereo not given)	5	29	0	-1	1
COc1cccc(N2C(N)=NC(N)=NC2(C)C)c1	0	-1	0	0	-54*
Cn1nnnc1SCCCNCc1cc(Cl)ccc1OCc1ccccc1	40*	-2	1	-1	-26
Cc1ccc(-n2nc3c(=O)n(C(C)C(=O)NCc4ccco4)nc(C)c3c2C)cc1 (stereo not given)	0	0	-1	-4	-35*!
CC(=O)Nc1sc(N/N=C\c2ccc(O)cc2)nc1-c1cccs1	1	-3	0	-7	-3
CCN(CC)c1ccc2cc(C#N)c(=O)oc2c1	32*	-1	18	-3	-6

Bioassay records (PubChem BioAssay)
